By AC50 is commonly meant the midpoint of the concentration-response curve, whichever way the signal moves.

“And” between values parts separate entries of the source, which are not always exact repeats. Equal values may be shown once. Results filed as inconclusive are left out. A structure can be active in one record and inactive in another. The source made the active and inactive calls. How the source made its calls, unless noted: active means hit-call score of the fitted dose curve at least 0.9, where 1 is the maximum; inactive means score below 0.9.

Sequence of E-selectin (Homo sapiens) (P16581 whole entry, looked up): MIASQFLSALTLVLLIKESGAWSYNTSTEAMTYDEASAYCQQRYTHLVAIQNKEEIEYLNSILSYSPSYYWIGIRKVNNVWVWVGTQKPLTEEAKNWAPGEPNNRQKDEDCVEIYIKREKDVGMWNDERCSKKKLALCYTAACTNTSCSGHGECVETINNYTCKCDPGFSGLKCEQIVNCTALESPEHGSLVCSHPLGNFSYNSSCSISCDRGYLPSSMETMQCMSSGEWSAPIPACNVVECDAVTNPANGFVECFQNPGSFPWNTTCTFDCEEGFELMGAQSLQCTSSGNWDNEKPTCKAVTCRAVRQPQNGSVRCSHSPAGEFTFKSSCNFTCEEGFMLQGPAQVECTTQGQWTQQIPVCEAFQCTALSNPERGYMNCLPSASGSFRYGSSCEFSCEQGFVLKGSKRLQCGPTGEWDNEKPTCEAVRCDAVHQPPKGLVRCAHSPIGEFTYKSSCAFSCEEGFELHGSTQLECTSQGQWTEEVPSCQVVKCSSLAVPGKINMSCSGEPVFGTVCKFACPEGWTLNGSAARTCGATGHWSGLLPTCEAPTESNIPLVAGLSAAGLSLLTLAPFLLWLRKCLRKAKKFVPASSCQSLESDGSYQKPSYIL
Sequence of human Thyroid Receptor alpha (THRa1), THRA (gene 7067) (P10827 whole entry, looked up): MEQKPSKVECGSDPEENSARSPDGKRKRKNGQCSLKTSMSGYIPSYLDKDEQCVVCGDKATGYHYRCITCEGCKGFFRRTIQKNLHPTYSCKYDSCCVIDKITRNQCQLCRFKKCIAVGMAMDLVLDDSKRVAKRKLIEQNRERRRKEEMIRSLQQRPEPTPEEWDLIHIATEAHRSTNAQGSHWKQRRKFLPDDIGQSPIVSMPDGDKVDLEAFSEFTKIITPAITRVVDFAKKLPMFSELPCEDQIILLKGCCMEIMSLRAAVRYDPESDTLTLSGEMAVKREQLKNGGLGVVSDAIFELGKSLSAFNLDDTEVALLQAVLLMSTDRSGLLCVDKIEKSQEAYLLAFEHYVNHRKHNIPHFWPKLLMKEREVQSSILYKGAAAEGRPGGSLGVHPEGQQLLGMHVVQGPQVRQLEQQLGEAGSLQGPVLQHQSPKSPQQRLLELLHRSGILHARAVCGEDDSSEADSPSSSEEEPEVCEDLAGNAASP

One experiment deals with human Retinoid X Receptor beta (RXRb), RXRB (gene 6257) (UniProt P28702). As to the kind of experiment: ATG_RXRb_TRANS: Attagene TRANS-FACTORIAL HepG2 Assay for human Retinoid X Receptor beta (RXRb) (AID 2283013; active means hit-call score of the fitted dose curve at least 0.9, where 1 is the maximum).
Sequence of human Retinoid X Receptor beta (RXRb), RXRB (gene 6257) (P28702 whole entry, looked up): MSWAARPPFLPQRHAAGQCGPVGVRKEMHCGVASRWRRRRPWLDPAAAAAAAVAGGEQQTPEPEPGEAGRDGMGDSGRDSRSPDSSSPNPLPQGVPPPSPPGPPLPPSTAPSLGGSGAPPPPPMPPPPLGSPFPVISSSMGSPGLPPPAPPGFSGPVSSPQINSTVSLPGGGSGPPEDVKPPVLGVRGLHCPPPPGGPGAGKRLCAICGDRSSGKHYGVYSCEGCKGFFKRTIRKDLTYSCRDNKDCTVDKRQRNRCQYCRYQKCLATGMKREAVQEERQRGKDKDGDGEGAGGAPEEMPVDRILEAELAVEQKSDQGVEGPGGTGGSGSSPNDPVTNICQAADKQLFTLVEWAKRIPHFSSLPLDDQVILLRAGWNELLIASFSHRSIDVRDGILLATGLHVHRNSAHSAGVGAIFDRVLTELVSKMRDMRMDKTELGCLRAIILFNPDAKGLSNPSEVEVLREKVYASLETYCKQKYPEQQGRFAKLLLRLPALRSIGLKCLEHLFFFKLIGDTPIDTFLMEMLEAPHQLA
Details: not given
Put shortly:
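Chimeric receptor-Gal4 activity was assessed in transiently transfected human HepG2 cells after 24 h exposure. Transcripts from GAL4-UAS reporters were quantified by fluorescent RT-PCR and capillary electrophoresis, with DMSO as negative control and baseline.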
Turning to `O=C(Cl)C(F)(F)C(F)(F)C(F)(F)C(F)(F)C(F)(F)C(F)(F)C(F)(F)F`, the AC50 is 34.6 µM (active).
For the molecule `CCC/C=C/CO`, the molecule was called inactive.
The same measure, in the same setting: the entry for `O=S(=O)(Cl)C(F)(F)C(F)(F)C(F)(F)C(F)(F)C(F)(F)C(F)(F)C(F)(F)C(F)(F)F` is “inactive”; for `NC(=O)C(F)(F)C(F)(F)C(F)(F)C(F)F` it is “inactive”; for `CC(C)OC=O` it is “inactive”.
Turning to `Cc1ccc([N+](=O)[O-])c(C)c1`, the molecule was called inactive.
Same read-out and setting: the entry for `O=C(O)C(F)(F)C(F)(F)C(F)(F)C(F)(F)C(F)(F)C(F)(F)C(F)F` is “inactive”; for `CCc1cccc(C)c1N(C(=O)C(=O)O)C(C)COC` (configuration not stated) it is “inactive”.
As to `Cc1cc(C)c(O)c(C(C)(C)C)c1`, the AC50 was 28.9 µM (active).

Another experiment concerns the target human Thyroid Receptor alpha (THRa1), THRA (gene 7067) (UniProt P10827). Description: ATG_THRa1_TRANS: Attagene TRANS-FACTORIAL HepG2 Assay for human Thyroid Receptor alpha (THRa1) (AID 2283014; active means hit-call score of the fitted dose curve at least 0.9, where 1 is the maximum).
Details: not given
Put shortly: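 Transcripts from GAL4-UAS-driven reporters, measured after 24 h compound exposure by RT-PCR plus capillary electrophoresis of 6-FAM-labeled fragments, were fitted for gain of signal relative to DMSO. Cells: transiently transfected HepG2 expressing NR-Gal4 chimeras.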
Turning to `CCC(C)CO` (configuration not stated), the result was inactive.
Same read-out and setting: the entry for `CC(=O)c1ccccc1N` is “inactive”; for `CCCCC(CC)COC(=O)c1ccc(N(C)C)cc1` (configuration not stated) it is “inactive”.
Take `C[C@]12CC[C@H]3C(=CCc4cc(O)ccc43)[C@@H]1CCC2=O`: the outcome was inactive.
For `O=C(Cl)C(F)(F)C(F)(F)C(F)(F)C(F)(F)C(F)(F)C(F)(F)C(F)(F)F`, the outcome was inactive.
Turning to `OCC(O)CC(F)(F)C(F)(F)C(F)(F)C(F)(F)C(F)(F)C(F)(F)C(F)(F)C(F)(F)F` (configuration not stated), the result was inactive.
Regarding `O=C1C=CC(=O)N1c1ccc(Cc2ccc(N3C(=O)C=CC3=O)cc2)cc1`, the molecule was classed as inactive.
As to `COc1ccccc1C=O`, the outcome was inactive.
As for `NS(=O)(=O)C(F)(F)C(F)(F)C(F)(F)C(F)(F)C(F)(F)C(F)(F)F`, the call was inactive.
Still for that read-out and setting: the entry for `Cc1cc(O)c(C(C)(C)C)cc1C(C)(C)C` is “inactive”; for `NC(=O)C(F)(F)C(F)(F)C(F)(F)C(F)F` it is “inactive”.
Same read-out and setting: the entry for `CN(N=O)C(=O)N[C@@H]1[C@@H](O)[C@H](O)[C@@H](CO)O[C@@H]1O` is “inactive”; for `Nc1c(Br)cc([N+](=O)[O-])cc1Br` it is “inactive”.
`Cc1ccc([N+](=O)[O-])c(C)c1`: the molecule was called inactive.
In the case of `CCCCOC(=O)[C@H](C)O`, the molecule was called inactive.
Consider `O=C(O)C(F)(F)C(F)(F)C(F)(F)C(F)(F)C(F)(F)C(F)(F)C(F)F`, for which the molecule was classed as inactive.
The same measure, in the same setting: next, `CNS(=O)(=O)C(F)(F)C(F)(F)C(F)(F)C(F)(F)C(F)(F)C(F)(F)C(F)(F)C(F)(F)F`: “inactive”.
Same read-out and setting: next, `Brc1ccccn1`: “inactive”; `Cc1cc(C)c(O)c(C(C)(C)C)c1`: “inactive”.

Read-out in another experiment: E-selectin (Homo sapiens) (UniProt P16581)
Description: BSK_3C_Eselectin: BioMAP Diversity Plus: 3C Assay for Eselectin Biomarker Activity (AID 2283015).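 On outcome: cell surface E-selectin protein quantified by ELISA 24 h after dosing.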 To be noted: primary human endothelial cells (HUVEC); actives raise or lower the signal. Summed up: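 E-selectin ELISA readout, fitted bidirectionally relative to DMSO, taken 24 h post-dosing in HUVEC cultures of the 3C system. Overt cytotoxicity tracked with sulforhodamine B staining of parallel wells.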
Regarding `C[C@]12CC[C@H]3C(=CCc4cc(O)ccc43)[C@@H]1CCC2=O`, the result was inactive.
On to `O=C(Cl)C(F)(F)C(F)(F)C(F)(F)C(F)(F)C(F)(F)C(F)(F)C(F)(F)F`, for which the outcome was inactive.
The same measure, in the same setting: next, `OCC(O)CC(F)(F)C(F)(F)C(F)(F)C(F)(F)C(F)(F)C(F)(F)C(F)(F)C(F)(F)F` (configuration not stated): “inactive”.
With `O=C1C=CC(=O)N1c1ccc(Cc2ccc(N3C(=O)C=CC3=O)cc2)cc1`, the AC50 is 8.52 µM (active).
The same measure, in the same setting: the figure for `O=S(=O)(Cl)C(F)(F)C(F)(F)C(F)(F)C(F)(F)C(F)(F)C(F)(F)C(F)(F)C(F)(F)F` is 46.5 µM (active) and 39.2 µM (active).
As to `NS(=O)(=O)C(F)(F)C(F)(F)C(F)(F)C(F)(F)C(F)(F)C(F)(F)F`, the outcome was inactive.
On to `Cc1cc(O)c(C(C)(C)C)cc1C(C)(C)C`, for which the AC50 is 3.91 µM (active).
On to `NC(=O)C(F)(F)C(F)(F)C(F)(F)C(F)F`, for which the result was inactive.
For `O=C(O)C(F)(F)C(F)(F)C(F)(F)C(F)(F)C(F)(F)C(F)(F)C(F)F`, the outcome was inactive.
With `CNS(=O)(=O)C(F)(F)C(F)(F)C(F)(F)C(F)(F)C(F)(F)C(F)(F)C(F)(F)C(F)(F)F`, the outcome was inactive.
For `Cc1cc(C)c(O)c(C(C)(C)C)c1`, the AC50 is 28.9 µM (active).

Read-out in another experiment: Interleukin-1 alpha (IL1a), IL1A (gene 3552)
As to the kind of experiment: BSK_BE3C_IL1a: BioMAP Diversity Plus: BE3C Assay for Interleukin-1 alpha (IL1a) Biomarker Activity (AID 2283016). To be noted: primary human bronchial epithelial cells; actives raise or lower the signal. Summed up: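 Signal from IL-1a ELISA, taken 24 h after chemical dosing of human bronchial epithelial cells, is compared with DMSO as baseline using bidirectional curve fitting.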
As to `C[C@]12CC[C@H]3C(=CCc4cc(O)ccc43)[C@@H]1CCC2=O`, the result was inactive.
For the molecule `O=C(Cl)C(F)(F)C(F)(F)C(F)(F)C(F)(F)C(F)(F)C(F)(F)C(F)(F)F`, the result was inactive.
As for `OCC(O)CC(F)(F)C(F)(F)C(F)(F)C(F)(F)C(F)(F)C(F)(F)C(F)(F)C(F)(F)F` (configuration not stated), the result was inactive.
As for `O=C1C=CC(=O)N1c1ccc(Cc2ccc(N3C(=O)C=CC3=O)cc2)cc1`, the AC50 is 3.26 µM (active).
Same read-out and setting: the figure for `O=S(=O)(Cl)C(F)(F)C(F)(F)C(F)(F)C(F)(F)C(F)(F)C(F)(F)C(F)(F)C(F)(F)F` is 46.4 µM (active) and 47.1 µM (active).
`NS(=O)(=O)C(F)(F)C(F)(F)C(F)(F)C(F)(F)C(F)(F)C(F)(F)F`: the AC50 was 31.6 µM (active) and the outcome was inactive.
Regarding `Cc1cc(O)c(C(C)(C)C)cc1C(C)(C)C`, the AC50 is 4.77 µM (active).
As for `NC(=O)C(F)(F)C(F)(F)C(F)(F)C(F)F`, the outcome was inactive.
For `O=C(O)C(F)(F)C(F)(F)C(F)(F)C(F)(F)C(F)(F)C(F)(F)C(F)F`, the result was inactive.
As for `CNS(=O)(=O)C(F)(F)C(F)(F)C(F)(F)C(F)(F)C(F)(F)C(F)(F)C(F)(F)C(F)(F)F`, the result was inactive.
As to `Cc1cc(C)c(O)c(C(C)(C)C)c1`, the AC50 is 32.6 µM (active).

Read-out in a further experiment: Monocyte Chemoattractant Protein-1 (MCP1), CCL2 (gene 6347)
As to the kind of experiment: BSK_3C_MCP1: BioMAP Diversity Plus: 3C Assay for Monocyte Chemoattractant Protein-1 (MCP1) Biomarker Activity (AID 2283017). To be noted: primary human endothelial cells (HUVEC); actives raise or lower the signal. Put shortly:
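MCP-1 was measured by ELISA 24 h after dosing in primary HUVEC 3C cultures and fitted in both directions relative to DMSO; cytotoxicity was checked by SRB total-protein staining in parallel wells.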
As to `C[C@]12CC[C@H]3C(=CCc4cc(O)ccc43)[C@@H]1CCC2=O`, the result was inactive.
As to `O=C(Cl)C(F)(F)C(F)(F)C(F)(F)C(F)(F)C(F)(F)C(F)(F)C(F)(F)F`, the result was inactive.
With `OCC(O)CC(F)(F)C(F)(F)C(F)(F)C(F)(F)C(F)(F)C(F)(F)C(F)(F)C(F)(F)F` (configuration not stated), the outcome was inactive.
For the molecule `O=C1C=CC(=O)N1c1ccc(Cc2ccc(N3C(=O)C=CC3=O)cc2)cc1`, the AC50 was 8.09 µM (active).
Consider `O=S(=O)(Cl)C(F)(F)C(F)(F)C(F)(F)C(F)(F)C(F)(F)C(F)(F)C(F)(F)C(F)(F)F`, for which the result was inactive.
Same read-out and setting: next, `NS(=O)(=O)C(F)(F)C(F)(F)C(F)(F)C(F)(F)C(F)(F)C(F)(F)F`: “inactive”.
Take `Cc1cc(O)c(C(C)(C)C)cc1C(C)(C)C`: the AC50 was 4.59 µM (active).
As for `NC(=O)C(F)(F)C(F)(F)C(F)(F)C(F)F`, the outcome was inactive.
On the same count and under the same terms, the entry for `O=C(O)C(F)(F)C(F)(F)C(F)(F)C(F)(F)C(F)(F)C(F)(F)C(F)F` is “inactive”; for `CNS(=O)(=O)C(F)(F)C(F)(F)C(F)(F)C(F)(F)C(F)(F)C(F)(F)C(F)(F)C(F)(F)F` it is “inactive”.
In the case of `Cc1cc(C)c(O)c(C(C)(C)C)c1`, the AC50 is 29 µM (active).

(Values after PubChem BioAssay (EPA / NIEHS).)
